Shown is part of a subset that was picked to be rich in hits.
Pf Dd2 inh: blocks in vitro growth of P. falciparum Dd2; P. falciparum Dd2 growth, SYBR Green, 72 h; Potency, µM (series often up to 28.9 µM), most hits filed as inhibitors; actives 4.3% (n = 120,000); AID 1347417; active = well fitted inhibition curve with a large enough effect; note: nearly all actives have a fitted effect of over 65% in size
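Readout: SYBR Green fluorescence, 485 nm excitation, 535 nm emission, after ~16 h lysis at 37C. Before that, Dd2-infected red cells (2.5% hematocrit) grew 72 h with compound, 29 uM top final concentration.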
Of the large screens only hits and unclear results are named; the others gave an inactive call.

O=C1CCCCCN1C1CCN(Cc2ccccc2)CC1	none
CCn1c(C2CCN(C(=O)CCc3ccccc3OC)CC2)nn(C)c1=O	none
O=C1c2ccccc2-c2onc3c(N4CCN(C5CCCCC5)CC4)cc(NCCO)c1c23	Pf Dd2 inh 5µM
CCOC(=O)c1[nH]ncc1CN1CCN2C(=O)CNC(=O)C2C1 (stereo not given)	none
Cn1ncc(N2CCCC(CC(=O)NCCc3ccccc3)C2)cc1=O (stereo not given)	none
COCC(=O)NC[C@H]1OC[C@@H](NC2CCCCC2)[C@@H]1O	none
Cc1ccc(OCC(=O)N2CCN(CCc3ccncc3)CC2)cc1C	Pf Dd2 inh 10µM
CCN1c2cc(C(=O)Nc3ccc(N(C)C)cc3)ccc2C(=O)N2CCCCC21 (stereo not given)	none
COCCCNC(=O)CSc1nc2c(sc3ccccc32)c(=O)n1CCCC(=O)NCCOC	none
O=C(C[C@@H]1C[C@H]2O[C@H](CNCc3ccncc3F)[C@@H](O)[C@H]2O1)N1CCC(F)(F)C1	none
c1ccc2c(c1)CCC(N1CCN(Cc3cc4n(n3)CCCNC4)CC1)C2 (stereo not given)	none
CCOC(=O)C1CCN(C(=O)Cn2ncc3c4ccccc4n(Cc4ccccc4F)c3c2=O)CC1	none
CCN(Cc1ccccc1)S(=O)(=O)c1cc(Br)cc2c1N(C(=O)C1CC1)CC2	Pf Dd2 inh 7.9µM
O=C(C1CCC1)N1CC[C@H]2COC(=O)N2c2ccccc2C1	none
COc1cccc(NC(=O)N[C@H]2CCN(C(=O)c3cccn3C)[C@@H]2C(=O)N[C@H](Cc2ccccc2)C(N)=O)c1	none
COCCC(=O)N1CCC2(CC1)NCCc1c2[nH]c2ccccc12	none
CCC1CCCCN1CCCNC(=O)c1c(O)nc2ccccn2c1=O (stereo not given)	none
CC(C)C(=O)N1CCC(N2C(=O)C3(CCCC3)C2c2ccccc2)CC1 (stereo not given)	none
O=C(NC1CCN(c2cc(-c3ccc(F)cc3)[nH]n2)CC1)c1cc(F)ccc1Cl	none
Cc1ccccc1S(=O)(=O)N1CCC(CCC(=O)N2CCc3ccccc3C2)CC1	none
CNC(=O)[C@@H](c1ccccc1)N1CCC[C@H]1C(=O)N1CCOCC1	none
Cc1noc(C)c1CC(=O)NCCc1noc(-c2ccncc2)n1	none
CCCCn1cc(S(=O)(=O)c2cc(C)ccc2C)c(=O)c2cc(F)c(F)cc21	none
Cc1cnc(C(=O)N2CCC(c3nc(CCOc4ccc(F)cc4)no3)C2)cn1 (stereo not given)	none
Cc1cc(Cn2cc3c4c(cccc42)[C@H](CC(C)C)N[C@H](C(=O)O)C3)no1	none
CCC1c2nccn2CCCN1C(=O)CCc1c(C)nn(C)c1C (stereo not given)	none
O=C(NCCc1ccccc1)N(C1CCOCC1)C1CCN(Cc2cccnc2)CC1	none
COc1ccc(CN2C[C@@H](CO)[C@H](c3ccccn3)C2)cc1C	none
COc1cccc(CC(=O)NCC(=O)N2CCCCCCNC(=O)CC2c2ccccc2)c1 (stereo not given)	none
COCCN1C(=O)c2cccn2CC1CNC(=O)c1cccc(OC)c1 (stereo not given)	none
CCNC(=O)[C@@H]1C[C@@H](O)CN1C1CCN(C(=O)c2cccc(OC)c2)CC1	none
CN1c2cc(C(=O)NC3CCCC3)ccc2C(=O)N2CCCCC21 (stereo not given)	none
Cc1ccc(-c2c(C(=O)NCCc3ccc(Cl)cc3)oc(=O)c3ccccc23)cc1	none
O=C1NCCCCCCN(Cc2cccc(F)c2)[C@H]2C[C@H](C(=O)N3CCc4ccccc4C3)C[C@@H]12	Pf Dd2 inh 3.5µM
O=C([C@H]1C[C@H](Oc2ccccc2)CN1C(=O)c1ccccc1F)N1CCOCC1	none
COc1ccc(Nc2cnc3ccc(-c4ccc(OC)c(OC)c4)nn23)cc1OC	none
Cc1oc2c(c1C(=O)NCc1cccnc1)CN(Cc1ccc(F)cc1)CC2	none
CN(C)Cc1nnc(C2CC(NC(=O)c3n[nH]c4c3CCCC4)C2)n1C (stereo not given)	none
O=C(NC1CCCCC1)N[C@H]1CCN2C(=O)c3cc(-c4ccccc4)ccc3NC(=O)[C@H]12	none
CCOc1ccc(OCC)c(NC(=O)c2cc3n(n2)CC(c2ccc(Cl)cc2)OC3)c1 (stereo not given)	none
CC(C)(C)c1ccc(C(=O)Nc2c(C(=O)c3ccc(F)cc3)oc3ccccc23)cc1	Pf Dd2 inh 8.91µM
CCc1nc2c(c(-c3ccc(O)cc3)n1)CN(Cc1ccnn1C)CC2	none
CCOC(=O)c1cc(-c2ccc(C)cc2)n(CCC(=O)NCc2ccccc2)c1C	Pf Dd2 inh 8.9µM
Cc1ncsc1CN1CCCCCCNC(=O)[C@@H]2CCC[C@@H]21	none
CCCOc1ccc(CNC(=O)c2ccc(-n3c(C)cc4c3CCC(C)C4)cc2)cc1 (stereo not given)	none
CC(C)(C)OC(=O)N1CCC(c2c(C(=O)NCc3cccs3)cnn2-c2cccc(F)c2)CC1	Pf Dd2 inh 7.94µM
O=C(Cc1ccccc1F)N1CCCC(c2nc(C3CCOCC3)no2)C1 (stereo not given)	none
CCN(c1ccccc1)c1nnc(NC(=O)Nc2cccc(C(F)(F)F)c2)s1	none
COCCNC(=O)c1nc(-c2ccccc2OC)c2cnccn12	none
Cc1cc(C)cc(Nc2cc(C(=O)NCCCN(C)C3CCCCC3)c3ccccc3n2)c1	Pf Dd2 inh 6.3µM
COc1ccc2[nH]c(C(=O)N3CCC4(CC3)CC(O)CCO4)cc2c1 (stereo not given)	Pf Dd2 inh 11µM
CN1CCN(C(=O)c2cc3c(s2)CCN(C(=O)c2ccc(Cl)cc2)C3)CC1	Pf Dd2 inh 11µM
Cc1ccc(C(=O)N2CCN(c3nnc4ccccn34)CC2)cc1	none
Cc1ccc(-n2c(=O)c3cccnc3n2CC(=O)Nc2cccc(C)c2C)cc1	Pf Dd2 inh 3.5µM
CCOC(=O)CSc1nc2ccc(NC(=O)c3ccc(Cl)cc3)cc2s1	none
COc1ccc(NC(=O)[C@@H]2C[C@H](c3ccc(F)cc3)N(Cc3csc(C)n3)C2)cc1	none
O=C(Nc1ccc(Cl)cc1)c1ccc(Cn2ccn3nc4c(c3c2=O)CCCC4)cc1	Pf Dd2 inh 8.9µM
N#Cc1ccc(C(=O)N2CCCN(S(=O)(=O)c3ccccc3)CCC(=O)NCC2)cc1	none
O=C(c1ccoc1)N1CCC2(CC1)CC(N(C(=O)c1ccccc1)C1CC1)CCO2 (stereo not given)	none
CCC1Oc2ccc(NC(=O)c3ccc([N+](=O)[O-])cc3)cc2CN(Cc2ccc(F)cc2)C1=O (stereo not given)	none
CSc1ccc(NC(=O)c2cc(-c3ccc[nH]3)n[nH]2)cc1	Pf Dd2 inh 13µM
CCc1ccc2c(c1)NC(c1cccs1)=NC(c1ccc(F)cc1)=N2	none
CCOC(=O)c1cc(-c2ccc(C)cc2)n(CCC(=O)NCCc2ccc(C)cc2)c1C	none
O=C(NCc1nnc2n1C(C(=O)N1CCCC1)CC2)c1cccnc1 (stereo not given)	none
CC(=O)N1CC2(CCCN(Cc3cccnc3)C2)Cc2ccccc21 (stereo not given)	none
Cn1nccc1C(O)c1cc2n(n1)CCCN(c1nc3ccccc3s1)C2 (stereo not given)	none
N#CC1CCN(C(=O)c2nc(-c3ccc(F)cc3)c3cnccn23)CC1	none
O=C(Oc1ccccc1)N1CCC(Oc2cnc3c(ccn3-c3cncnc3)c2)CC1	none
CCOC(=O)C1=CN(CC(=O)Nc2cc(C)ccc2OC)S(=O)(=O)N=C1C	none
COc1ccc(F)cc1-c1cccc(COc2ccc3c(cnn3CC[S+](C)(=O)[O-])c2)c1	none
C#CCNC(=O)CC[C@H]1CNC(=O)[C@@H]2[C@@H](CCN2Cc2ccc(C)cc2)N1C	none
Cc1ccc(-c2ncc3c(n2)OCCN(Cc2ccc(F)cc2F)C3=O)cc1	none
CCCN1CCC2(Cc3ccccc3CN(C(=O)C(C)C)C2)C1 (stereo not given)	Pf Dd2 inh 8.91µM
O=C1[C@@H]2C[C@@H](CN2C2CCC2)Oc2ccccc2N1Cc1ccc(OC(F)(F)F)cc1	Pf Dd2 inh 6.31µM
COc1ccccc1CN1CC[C@H]2COC(=O)N2c2cc(C)ccc2C1	none

Compound activity deposited in PubChem BioAssay by National Center for Advancing Translational Sciences (NCATS).
